Data reported in PubChem BioAssay (NCI).
This is part of a sample that, as a whole, favours compounds with a hit. Of some 83,000 tested, about 20% had one in any assay.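 Plates (96-well) were seeded with cells, treated with compound at one concentration, and incubated for 48 hours before percent growth was determined.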 Activity calls are given as the source filed them.

Tested on: HCT-116 colon
Experiment: NCI-60 one-dose screen, 48 h (100 = growth as untreated, 0 = no growth, -100 = all killed)
Settings: 10 µM unless noted
Experimental: Growth inhibition of the HCT-116 human tumor cell line is measured as a screen for anti-cancer activity. Cells are grown in 96 well plates and exposed to the test compound for 48 hours. Compounds are tested at a single concentration, which is 10^-5 M for most compounds. The reported endpoint is percent growth (GI% or GIPRCNT), where numbers from 0 - 100% represent growth inhibition, and numbers from -100% - 0 represent cell death. For example, a value of 40 represents 60% growth inhibition. A value of 0 means no net growth occurred over the course of the experiment. A value of -40 indicates 40% of cells at the beginning of the experiment died by the end of the experiment. A value of -100 means all cells are dead at the end of the experiment.
NCI-60 Human Tumor Cell Lines Screen was performed using the standard one-dose NCI protocol, which is described in more detail at https://dtp.cancer.gov/discovery_development/nci-60/default.htm.
Compounds with GIPRCNT values below 10 were considered active. Activity score was based on GIPRCNT using the following formula: […]
Score is 0 for GIPRCNT values of 100 or above, 50 for GIPRCNT values of 0, and 100 for GIPRCNT values of -100.

Row | SMILES | growth
1 | Nc1c(C(=O)Nc2ccccn2)sc2nc3c(cc12)CCCC3 | 13.6% (inactive)
2 | O=C1NC(SCc2ccc(F)cc2)=N/C1=C/c1cccc(OCc2ccc(Cl)cc2)c1 | -10.9% (active)
3 | C=C1C(=O)O[C@H]2[C@H]1CC/C(COC(=O)NCC(=O)Nc1ccc(OC)c(C(N)=O)c1O)=C\CC[C@@]1(C)O[C@@H]21 | 36% (inactive)
4 | O=C(O)c1ccc(-n2cc(/C=N/Nc3ccc(Cl)cc3Cl)c(-c3ccccc3)n2)cc1 | 76.8% (inactive)
5 | Fc1ccc(N/N=C/c2ccc(-n3cccn3)cc2)cc1 | 91.9% (inactive)
6 | C=C1C(=O)O[C@H]2[C@H]1CC/C(COC(=O)CCCCCCCC(=O)OC/C1=C/CC[C@@]3(C)O[C@H]3[C@H]3OC(=O)C(=C)[C@@H]3CC1)=C\CC[C@@]1(C)O[C@@H]21 | -43.6% (active)
7 | CN(C)c1ccc(-c2ccc3[nH]c(=O)nc(-c4ccc(F)cc4)c3c2)cn1 | 22.2% (inactive)
8 | O=C(C[n+]1cccc2cc(Cl)ccc21)c1ccc2c(c1)CCCC2 | 7.99% (active)
9 | Cc1ccc(C2CC(c3ccc(Nc4nc(NCCO)nc(NCCO)n4)cc3)=NN2c2ccc(Cl)cc2)cc1 (stereo not given) | 41.2% (inactive)
10 | CCO/C=N/S(=O)(=O)c1cc2c(cc1Cl)NC=NS2(=O)=O | 103% (inactive)
11 | O=C(CN1N=C(c2ccc(F)cc2)CCC1=O)Nc1nccs1 | 104% (inactive)
12 | COc1cc(NC(=O)COc2cc(C)nc3ccc(OC)cc23)cc(OC)c1 | 90.2% (inactive)
13 | COC(=O)[C@]1(C)CCC[C@]2(C)[C@H]3C[C@H]4C(C(C)C)=C[C@]3(CC[C@H]21)[C@@H]1C(=O)N(CCC#N)C(=O)[C@@H]14 | 70.8% (inactive)
14 | OCCNc1nc(NCCO)nc(Nc2ccc(C3=NN(c4ccc(Cl)cc4)C(c4ccc(Cl)cc4)C3)cc2)n1 (stereo not given) | 48.6% (inactive)
15 | O=C(Nc1cc(Br)ccn1)c1cc2cc(Nc3nc(-c4ccccc4)nc4ccccc34)ccc2oc1=O | 98.5% (inactive)
16 | CCCCN(CCCC)CC(CN(CC)CC)OC(=O)Nc1ccccc1 (stereo not given) | 56.5% (inactive)
17 | CCCCc1ccc(N=Nc2ccc(OCC[N+](C)(C)C)cc2)cc1 | 48.7% (inactive)
18 | O=C(Nc1nc(-c2ccccc2Cl)cs1)c1cc(-c2ccc(Br)cc2)nc2ccccc12 | 43.6% (inactive)
19 | NC(=N\N=C\c1ccccc1O)/C(N)=N/N=C/c1ccccc1O | 81.3% (inactive)
20 | O=c1nc(-c2ccccc2)c2cc(-c3ccc(N4CCCC4)nc3)ccc2[nH]1 | 45.7% (inactive)

Row | SMILES | growth
21 | C#C[C@@]1(O)[C@@H](CO)O[C@@H](n2cc(F)c3c(N)ncnc32)[C@@H]1O | 1.44% (active)
22 | COC(=O)/C=C1\SC(=Nc2cccc(OC)c2)N(CCc2c[nH]c3ccccc23)C1=O | 50.1% (inactive)
23 | O=C(/C(=C/c1ccc([N+](=O)[O-])cc1)SCc1ccc(Cl)cc1)c1ccc(F)cc1 | -54.9% (active)
24 | FC(F)(F)c1ccc2c(Nc3cccc(C4CC(c5ccccc5)=NN4c4ccc(Cl)cc4)c3)ccnc2c1 (stereo not given) | -3.98% (active)
25 | COc1ccc2nc(-c3ccc(OC)c(OC)c3)cc(-c3nnc(SCC(=O)Nc4ccc(C(C)=O)cc4)o3)c2c1 | 89.7% (inactive)
26 | Cc1nc2sc(C(=O)Nc3cccc(Cl)c3C)c(N)c2cc1C(C)O (stereo not given) | 13.9% (inactive)
27 | S=c1ssnc1-c1cc2ccccc2o1 | 59.5% (inactive)
28 | Cc1nn(-c2ccc(-c3ccc(OC(F)(F)F)cc3)cc2)c2nc(-c3ccccc3)nc(N)c12 | 96.7% (inactive)
29 | Cn1nc(C(F)(F)F)c(-c2cc(C(F)(F)F)cc(C(F)(F)F)c2)c1-c1ccc(OCc2ccc(Cl)cc2)cc1O | 3.65% (active)
30 | Cc1ccccc1NC(=O)c1sc2nc(C)c(C(C)O)cc2c1N (stereo not given) | 22% (inactive)
31 | COc1ccc(Cl)c([N+](=O)[O-])c1 | 108% (inactive)
32 | COC1=CC=CC2(OC)C3(O)CCCc4cccc(c43)N3C(=O)COC132 (stereo not given) | 89.7% (inactive)
33 | COCCOCCOCc1n(Cc2ccc3ccccc3c2)c2ccccc2[n+]1Cc1ccc2ccccc2c1 | 20.1% (inactive)
34 | Cc1nc2sc(C(=O)Nc3ccccc3)c(N)c2cc1C(C)O (stereo not given) | 30.2% (inactive)
35 | Cc1ccn2c3c(c(C(=O)O)c2c1)C(=O)c1ccccc1C3=O | 82.3% (inactive)
36 | O=C(/C(=C\c1c(-c2ccccc2)[nH]c2ccccc12)S(=O)(=O)c1ccccc1)c1ccccc1 | 33% (inactive)
37 | O=C1CS/C(=N/c2nnc(-c3ccc(O)cc3)s2)N1 | 99.8% (inactive)
38 | Cc1nc(C)c(C)nc1C | 98.4% (inactive)
39 | COc1ccc(-c2cc(-c3nnc(SCC(=O)Nc4ccc(/C(C)=N\O)cc4)o3)c3ccccc3n2)cc1 | 107% (inactive)
40 | Cc1cc(C)n(-c2nc(-c3cccs3)c(C#N)c(=O)[nH]2)n1 | 85.1% (inactive)
